Reference: ChEMBL document CHEMBL3988442, “University of Dundee, Small-Polar-MMV Screening Library” (2021)
In all, about 67,000 compounds went through this assay and about 300 (0.45%) showed an effect of 50% or more. The sample as a whole holds a higher share of strong results than the screen did.

biological target: Polyketide synthase Pks13 (Mycobacterium tuberculosis (strain ATCC 25618 / H37Rv)) (UniProt I6X8D2); assay: Mycobacterium tuberculosis Polyketide synthase 13 Thioesterase (PKS13); assay type: functional; design: scale not given: in the data most compounds retested in dose-response had high values; conditions: 30 µM
Sequence (I6X8D2 whole entry): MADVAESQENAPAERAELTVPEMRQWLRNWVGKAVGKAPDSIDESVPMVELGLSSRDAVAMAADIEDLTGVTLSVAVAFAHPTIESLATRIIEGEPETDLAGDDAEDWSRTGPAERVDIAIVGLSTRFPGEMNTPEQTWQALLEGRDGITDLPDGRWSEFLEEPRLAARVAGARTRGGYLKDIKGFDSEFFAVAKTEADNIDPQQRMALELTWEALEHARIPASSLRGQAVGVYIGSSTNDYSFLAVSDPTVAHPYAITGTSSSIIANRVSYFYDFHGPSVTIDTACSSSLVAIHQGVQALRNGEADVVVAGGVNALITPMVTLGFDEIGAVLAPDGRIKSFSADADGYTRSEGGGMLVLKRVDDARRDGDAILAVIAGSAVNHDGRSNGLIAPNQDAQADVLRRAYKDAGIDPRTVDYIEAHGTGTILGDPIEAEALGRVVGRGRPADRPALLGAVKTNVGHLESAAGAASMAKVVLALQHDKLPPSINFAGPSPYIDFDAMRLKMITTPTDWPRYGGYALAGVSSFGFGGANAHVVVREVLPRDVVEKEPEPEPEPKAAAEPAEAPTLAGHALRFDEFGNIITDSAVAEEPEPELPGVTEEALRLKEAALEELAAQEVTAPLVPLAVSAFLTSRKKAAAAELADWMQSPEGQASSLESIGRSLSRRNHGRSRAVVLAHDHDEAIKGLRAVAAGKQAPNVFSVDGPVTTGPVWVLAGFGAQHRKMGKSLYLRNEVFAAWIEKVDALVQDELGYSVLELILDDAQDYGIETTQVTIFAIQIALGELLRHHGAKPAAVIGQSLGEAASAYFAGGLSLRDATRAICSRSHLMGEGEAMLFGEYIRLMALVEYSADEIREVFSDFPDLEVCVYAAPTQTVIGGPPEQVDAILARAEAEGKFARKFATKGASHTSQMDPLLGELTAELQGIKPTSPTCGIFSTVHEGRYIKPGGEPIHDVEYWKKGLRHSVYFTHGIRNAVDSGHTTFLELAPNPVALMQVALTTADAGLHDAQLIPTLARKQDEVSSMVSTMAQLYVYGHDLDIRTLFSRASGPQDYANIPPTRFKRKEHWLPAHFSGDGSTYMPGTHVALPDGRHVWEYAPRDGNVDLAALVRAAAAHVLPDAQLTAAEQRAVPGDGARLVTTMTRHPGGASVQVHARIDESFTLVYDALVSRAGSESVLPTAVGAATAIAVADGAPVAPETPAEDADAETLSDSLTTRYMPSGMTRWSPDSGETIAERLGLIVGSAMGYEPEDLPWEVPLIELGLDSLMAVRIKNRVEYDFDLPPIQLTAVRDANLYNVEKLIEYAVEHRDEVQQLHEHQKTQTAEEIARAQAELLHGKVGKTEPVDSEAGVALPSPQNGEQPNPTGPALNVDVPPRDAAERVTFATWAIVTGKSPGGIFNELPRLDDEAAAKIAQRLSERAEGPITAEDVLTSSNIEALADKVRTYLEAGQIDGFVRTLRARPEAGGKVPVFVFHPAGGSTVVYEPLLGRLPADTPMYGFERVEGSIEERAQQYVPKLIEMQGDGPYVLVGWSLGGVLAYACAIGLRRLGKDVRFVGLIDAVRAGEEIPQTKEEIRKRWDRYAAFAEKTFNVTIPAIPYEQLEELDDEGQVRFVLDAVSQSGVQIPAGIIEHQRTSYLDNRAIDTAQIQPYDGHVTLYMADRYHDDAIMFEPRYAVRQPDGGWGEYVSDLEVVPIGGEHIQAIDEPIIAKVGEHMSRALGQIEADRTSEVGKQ

First: Cc1cc(C)n(CCN(C)c2ccc(-c3nc(C4CC4)no3)cn2)n1
Second: Cc1n[nH]c(C)c1CCN(C)c1ccc(-c2nc(C3CC3)no2)cn1
The Percent Effect of the first is lower: 0.156% for the first, 62.8% for the second.

First: Cc1n[nH]c(C)c1CNc1ccc(-c2nc(C3CC3)no2)cn1
Second: Cc1cc(-c2cnc(NC3CCCC3)nc2-c2ccco2)on1
The Percent Effect of the first is lower: 3.88% for the first, 27.1% for the second.

Compared with `CC(=O)NC[C@@]1(COc2cnccn2)C[C@@H](O)[C@@H](O)C1`, `COCC(=O)NC[C@H]1CC[C@H](c2nnc(-c3cccnc3)o2)CC1` is higher in Percent Effect: -8.58% for the first, 5.07% for the second.

First: CC(C)c1nc(CN(C)C2CCN(CCNS(C)(=O)=O)C2)no1 (centres undefined)
Second: CC(C)c1nc(CN(C)C2CCN(CCS(C)(=O)=O)C2)no1 (centres undefined)
The Percent Effect of the first is higher: 93.5% for the first, -22.6% for the second.

First: CCS(=O)(=O)CCN1CCC(N(C)Cc2noc(C(C)C)n2)C1 (centres undefined)
Second: CCS(=O)(=O)N1C[C@H]2CN(c3cnn(C)c3)C(=O)[C@H]2C1
The Percent Effect of the first is lower: -4.58% for the first, -4.27% for the second.

Going from `c1cnc(N2CCO[C@H]3CN(CC4CCOC4)C[C@H]32)cn1` (some centres undefined) to `COc1ccc(CN2CC[C@@H]3CN(S(C)(=O)=O)CCO[C@@H]3C2)cc1`, the Percent Effect falls from -2.77% to -17.7%.

Compared with `Cc1noc(C)c1CN1C[C@H](OCC2CCN(C)CC2)[C@H]2COC[C@H]21`, `Cc1noc(C)c1CN1CC[C@@H]2O[C@@H](COCC3CC3)CC[C@@H]21` is lower in Percent Effect: -13.4% for the first, -31.2% for the second.

First: c1cc(CN2C[C@H](OCC3CCOCC3)[C@H]3COC[C@H]32)cs1
Second: CO[C@@H]1CCN(Cc2cnn(C)c2)[C@@H]2CN(Cc3ccco3)C[C@@H]21
The Percent Effect of the first is higher: 1.55% for the first, -33% for the second.

Going from `O=C(c1ccco1)N1CC[C@@H]2O[C@H](COCCN3CCCC3)CC[C@@H]21` to `O=C1O[C@@H]2CN(Cc3cccc(O)c3)C[C@@H]2N1CCCN1CCOCC1`, the Percent Effect rises from -19.5% to -3.82%.

First: COC(=O)c1ccc(NC2CCN(CC(F)(F)F)C2=O)cc1C (centres undefined)
Second: COC(=O)c1cc(NC2CCN(CC(F)(F)F)C2=O)ccc1C (centres undefined)
The Percent Effect of the first is higher: 62.3% for the first, 9.8% for the second.

Going from `CCOc1ccc(NC2CCN(CC(F)(F)F)C2=O)cc1C` (centres undefined) to `Cc1ccccc1CN1CC[C@H]2C[C@H](C(=O)N(C)C)O[C@H]2C1`, the Percent Effect falls from 7.36% to -13.3%.

First: CN(C)C[C@H]1OC[C@@H]2CCN(C(=O)c3ccc[nH]3)C[C@@H]21
Second: O=C(Nc1cccnc1)[C@H]1COC[C@H]2CN(C3CCCC3)C[C@H]21
The Percent Effect of the first is higher: 11.4% for the first, -10.2% for the second.

Going from `O=C(Nc1cccnc1)[C@H]1CN(C2CCCC2)C[C@H]2OCC[C@@H]12` to `O=C(NCc1ccco1)[C@H]1C[C@H]2OCC[C@H]2N(C(=O)c2ccnnc2)C1`, the Percent Effect rises from -36.1% to -21.2%.

Compared with `CCc1ncc2c(n1)CN(CC1CCCCO1)CC2` (centres undefined), `Cc1ncc2c(n1)CN(CC1CCCCO1)CC2` (centres undefined) is lower in Percent Effect: 78.1% for the first, -13.3% for the second.

Going from `CC(C)c1ncc2c(n1)CN(CC1CCCCO1)CC2` (centres undefined) to `CC(C)c1cc(C(=O)N2C[C@H]3CC[C@@H]2CN(Cc2ccccn2)C3)no1`, the Percent Effect falls from -18.6% to -30.6%.

Compared with `Cc1nc(CN2C[C@@H]3CN(C(=O)c4ccco4)C[C@@H]3C2=O)cs1`, `CSc1ccccc1CN1C[C@H]2C(=O)N(CC3CC3)C[C@@]2(C(=O)O)C1` is lower in Percent Effect: -4.47% for the first, -23% for the second.

First: O=C1NC(c2ccccc2)=N[C@@]12CC[C@@H]1CN(Cc3nccs3)C[C@@H]12
Second: O=C1O[C@@H]2CN(c3ccccn3)C[C@@H]2N1CCCc1ccc(F)cc1
The Percent Effect of the first is higher: 23.9% for the first, -15.8% for the second.

First: Cc1noc([C@]23COC[C@H]2CN(S(=O)(=O)C2CC2)C3)n1
Second: COc1cnc(N2CC(N3CCOCC3)C2)nc1-c1ccnn1C
The Percent Effect of the first is lower: -31.1% for the first, 54.8% for the second.

Compared with `O=C(O)Cn1nc(C2CC2)c2c(-c3cccs3)ccnc21`, `O=c1[nH]c(NC2CCCC2)nc2nccc(-c3cccs3)c12` is higher in Percent Effect: 46.3% for the first, 72.5% for the second.

Going from `O=c1[nH]c(NC2CCCC2)nc2nccc(-c3ccco3)c12` to `O=c1[nH]c(NC2CCCC2)nc2nccc(-c3ccsc3)c12`, the Percent Effect falls from 52.1% to 43%.

Going from `Cc1cc(-c2cnc(NC3CCCCC3)nc2-c2ccco2)on1` to `Cc1cnc(N2CCC(c3ccccc3)CC2)nc1-c1ccnn1C`, the Percent Effect falls from 15% to -31.6%.

First: O=C(Cn1ccc2cc(Br)ccc21)NC[C@@H]1CCCN2CCCC[C@H]12
Second: CC(C)NC(=O)[C@@H]1CN(C(=O)C2CC2)C[C@]12Cc1ccccc1C(=O)N2
The Percent Effect of the first is lower: -5.46% for the first, 52.6% for the second.

Going from `Cn1nnc(NCc2ccc(-c3ccc(Br)cc3)o2)n1` to `CCn1nnc(NCc2ccc(-c3ccc(Br)cc3)o2)n1`, the Percent Effect rises from 13.4% to 31.1%.

First: CCCn1nnc(NCc2ccc(-c3ccc(Br)cc3)o2)n1
Second: Cc1cnc(N2CCC(c3ccncc3)CC2)nc1-c1ccnn1C
The Percent Effect of the first is higher: 50.3% for the first, -33.3% for the second.

Compared with `Cc1cnc(N2CCCC(O)C2)nc1-c1ccnn1C` (centres undefined), `Cc1cnc(N2CCN(C)CC2)nc1-c1ccnn1C` is lower in Percent Effect: 5.81% for the first, 4.24% for the second.

Compared with `COc1cnc(N2CCN(C)CC2)nc1-c1ccnn1C`, `CN1C[C@@H](C(=O)NC(C)(C)C)[C@@]2(CCc3ccccc3C(=O)N2)C1` is lower in Percent Effect: 68% for the first, 1.71% for the second.

Going from `CCn1c(Cn2cncn2)nnc1C1CCN(C[C@H]2[C@@H]3CNC[C@@H]32)CC1` to `CCS(=O)(=O)N1C[C@@H](C(=O)NC(C)C)[C@@]2(Cc3ccccc3C(=O)N2)C1`, the Percent Effect rises from -3.59% to 9.59%.
